Source: PubChem BioAssay (NCATS)
Inconclusive results are not listed. Activity calls are given as the source filed them. Calls come from the whole dose curve.

Assay: Primary qHTS for inhibitors of MERS-S pseudo-typed particle cell entry (AID 1479149); note: nearly all actives have a fitted effect of over 60% in size
Settings: MERS-S pseudotyped particle entry, luciferase; series mostly up to 57.1 µM

Compound | outcome
O=C(C[C@@H]1NCCC[C@H]1O)Cn1cnc2cc(Br)c(Cl)cc2c1=O | inactive
O=C(OCCN1CCCCC1)C(O)(c1ccccc1)c1ccccc1 | inactive
FC(F)OC(F)(F)C(F)Cl (configuration not stated) | inactive
C=CC[C@]1(O)CC[C@H]2[C@@H]3CCC4=CCCC[C@@H]4[C@H]3CC[C@@]21C | inactive
C[C@@H](CO)NC(=O)[C@@H]1C=C2c3cccc4[nH]cc(c34)C[C@H]2N(C)C1 | inactive
CCNC1(c2cccs2)CCCCC1=O (configuration not stated) | inactive
O=P(O)(O)C(Cl)(Cl)P(=O)(O)O | inactive [at 5.34 µM]
CCC1C(C)=NN=C(c2ccc(OC)c(OC)c2)c2cc(OC)c(OC)cc21 (configuration not stated) | inactive
C[C@@H]([C@H](O)c1ccccc1)N(C)C | inactive
c1ccc2sc(SNC3CCCCC3)nc2c1 | inactive [at 114 µM]
O=C1C[C@@H]2OCC=C3CN4CC[C@]56c7ccccc7N1[C@H]5[C@H]2[C@H]3C[C@H]46 | inactive
NCC(O)c1cccc(O)c1 (configuration not stated) | inactive
CCOc1ccc2c3c1O[C@H]1[C@@H](O)C=C[C@H]4[C@@H](C2)N(C)CC[C@@]341 | inactive
ClC1C(Cl)C(Cl)C(Cl)C(Cl)C1Cl (configuration not stated) | inactive
CC(C)CCON=O | inactive
CCCCCCCCCC(=O)O[C@H]1CC[C@H]2[C@@H]3CCC4=CC(=O)CC[C@]4(C)[C@H]3CC[C@]12C | inactive
C[N+]1(C)CCCCC1COC(=O)C(O)(c1ccccc1)c1ccccc1 (configuration not stated) | inactive
CC1CCC(C(C)C)C(OC(=O)c2ccccc2N)C1 (configuration not stated) | inactive
CC(C)(O)[C@@H]1[C@H]2OC(=O)[C@@H]1[C@]1(O)C[C@H]3O[C@]34C(=O)O[C@H]2[C@]14C | inactive

Compound | outcome
CCCC(=O)OC(C(Cl)(Cl)Cl)P(=O)(OC)OC (configuration not stated) | inactive [at 114 µM]
CN1[C@H]2CC[C@@H]1[C@@H](C(=O)O)[C@@H](OC(=O)c1ccccc1)C2 | inactive [at 114 µM]
CCCCNCC(O)c1ccc(O)cc1 (configuration not stated) | inactive
O=[N+]([O-])c1cc(I)c(O)c(I)c1 | inactive
COc1ccc(OC)c(C(O)C(C)N)c1 (configuration not stated) | inactive
O=[N+]([O-])C(Br)(CO)CO | inactive
CCC1(CC)C(=O)NC(=O)N(C)C1=O | inactive
CCOC(=O)c1ccccc1C(=O)OCC | inactive
CC(N)Cc1ccc(O)cc1 (configuration not stated) | inactive
O=S(=O)(O)c1cc(O)ccc1O | inactive
CCNCC(O)c1cccc(O)c1 (configuration not stated) | inactive
Cc1ccccc1-n1c(CF)nc2ccc(N)cc2c1=O | inactive
C[C@]12CCC(=O)C=C1C=C[C@@H]1[C@@H]2CC[C@@]2(C)[C@H]1CC[C@@]2(O)CCC(=O)O | inactive
COc1cc2c(cc1OC)[C@@]13CCN4CC5=CCO[C@H]6CC(=O)N2[C@H]1[C@H]6[C@H]5C[C@H]43 | inactive
CCN(CC)C(=O)N[C@H]1C[C@@H]2c3cccc4[nH]cc(c34)C[C@H]2N(C)C1 | inactive
CCC(=O)O[C@@](Cc1ccccc1)(c1ccccc1)[C@@H](C)CN(C)C | inactive
CC[N+](C)(CC)CCOC(=O)C(O)(c1ccccc1)c1ccccc1 | inactive
O=C(O)C(Cl)(Cl)Cl | inactive
